± gives the standard deviation of the averaged measurements.
Tests used:
Experiment in all cases: promoter activity interaction Z-score (Lux/OD deviation from empty-vector control); higher = stronger promoter induction by the compound
[1] = tested on: E. coli BW25113 acrABp lux reporter
Procedure, shortened: (§1)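 E. coli BW25113 (wild type or marA, soxS or rob deletion) carrying low-copy luxCDABE promoter reporters grew in 40 µl LB Lennox in 384-well plates at 37°C. Each compound was tested at four 1:2 dilutions in biological duplicates. OD600 and luminescence were read every 30 min for 12 h. Areas were taken over 0–8 h (wild type) or 1–9 h (mutants), and wells below 10% of median growth area were removed. The score is the Z-transformed residual of growth-normalised luminescence fitted against the empty-vector control.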

[2] = tested on: E. coli BW25113 marRABp lux reporter
Procedure, shortened: as §1

[3] = tested on: E. coli BW25113 micFp lux reporter
Procedure, shortened: as §1

[4] = tested on: E. coli BW25113 ompFp lux reporter
Procedure, shortened: as §1

[5] = tested on: E. coli BW25113 robp lux reporter
Procedure, shortened: as §1

[6] = tested on: E. coli BW25113 soxSp lux reporter
Procedure, shortened: as §1

[7] = tested on: E. coli BW25113 tolCp lux reporter
Procedure, shortened: as §1

[8] = 13.7 µg/ml, genetic background: wild type
[9] = 13.7 µg/ml, genetic background: ΔmarA
[10] = 13.7 µg/ml, genetic background: Δrob
[11] = 13.7 µg/ml, genetic background: ΔsoxS
[12] = 27.5 µg/ml, genetic background: wild type
[13] = 27.5 µg/ml, genetic background: ΔmarA
[14] = 27.5 µg/ml, genetic background: Δrob
[15] = 27.5 µg/ml, genetic background: ΔsoxS
[16] = 54.9 µg/ml, genetic background: wild type
[17] = 54.9 µg/ml, genetic background: ΔmarA
[18] = 54.9 µg/ml, genetic background: Δrob
[19] = 54.9 µg/ml, genetic background: ΔsoxS
[20] = 109.8 µg/ml, genetic background: wild type
[21] = 109.8 µg/ml, genetic background: ΔmarA
[22] = 109.8 µg/ml, genetic background: Δrob
[23] = 109.8 µg/ml, genetic background: ΔsoxS

CNC[C@H](O)c1ccc(O)c(O)c1 [Adrenalin]
promoter activity interaction Z-score [1, 8]: -0.118 ± 0.26 | promoter activity interaction Z-score [1, 9]: -0.4 ± 0.56 | promoter activity interaction Z-score [1, 10]: 0.0418 ± 0.19 | promoter activity interaction Z-score [1, 11]: -0.382 ± 0.4 | promoter activity interaction Z-score [1, 12]: -0.0931 ± 0.1 | promoter activity interaction Z-score [1, 13]: 0.531 ± 0.016 | promoter activity interaction Z-score [1, 14]: -0.104 ± 0.11 | promoter activity interaction Z-score [1, 15]: -0.043 ± 0.052 | promoter activity interaction Z-score [1, 16]: -0.373 ± 0.29 | promoter activity interaction Z-score [1, 17]: 0.688 ± 0.54 | promoter activity interaction Z-score [1, 18]: -0.345 ± 0.12 | promoter activity interaction Z-score [1, 19]: -0.566 ± 0.013 | promoter activity interaction Z-score [1, 20]: -0.472 ± 0.26 | promoter activity interaction Z-score [1, 21]: 0.342 ± 0.19 | promoter activity interaction Z-score [1, 22]: 0.0555 ± 0.04 | promoter activity interaction Z-score [1, 23]: 0.539 ± 0.12 | promoter activity interaction Z-score [2, 8]: 0.121 ± 0.2 | promoter activity interaction Z-score [2, 9]: -0.289 ± 0.22 | promoter activity interaction Z-score [2, 10]: -0.0038 ± 0.073 | promoter activity interaction Z-score [2, 11]: -0.111 ± 0.21 | promoter activity interaction Z-score [2, 12]: 0.38 ± 0.26 | promoter activity interaction Z-score [2, 13]: 0.173 ± 0.6 | promoter activity interaction Z-score [2, 14]: 0.209 ± 0.28 | promoter activity interaction Z-score [2, 15]: 0.0712 ± 0.22 | promoter activity interaction Z-score [2, 16]: -0.365 ± 0.31 | promoter activity interaction Z-score [2, 17]: -0.424 ± 0.13 | promoter activity interaction Z-score [2, 18]: -0.339 ± 0.43 | promoter activity interaction Z-score [2, 19]: -0.285 ± 0.12 | promoter activity interaction Z-score [2, 20]: -0.142 ± 0.4 | promoter activity interaction Z-score [2, 21]: -0.43 ± 0.15 | promoter activity interaction Z-score [2, 22]: 0.0375 ± 0.16 | promoter activity interaction Z-score [2, 23]: 0.218 ± 0.26 | promoter activity interaction Z-score [3, 8]: -0.11 ± 0.0085 | promoter activity interaction Z-score [3, 9]: -0.0104 ± 0.018 | promoter activity interaction Z-score [3, 10]: 0.263 ± 0.12 | promoter activity interaction Z-score [3, 11]: -0.351 ± 0.072 | promoter activity interaction Z-score [3, 12]: -0.259 ± 0.091 | promoter activity interaction Z-score [3, 13]: -0.0735 ± 0.14 | promoter activity interaction Z-score [3, 14]: 0.173 ± 0.31 | promoter activity interaction Z-score [3, 15]: 0.192 ± 0.11 | promoter activity interaction Z-score [3, 16]: -0.122 ± 0.19 | promoter activity interaction Z-score [3, 17]: 0.0635 ± 0.093 | promoter activity interaction Z-score [3, 18]: 0.189 ± 0.21 | promoter activity interaction Z-score [3, 19]: -0.508 ± 0.077 | promoter activity interaction Z-score [3, 20]: -0.426 ± 0.33 | promoter activity interaction Z-score [3, 21]: -0.136 ± 0.074 | promoter activity interaction Z-score [3, 22]: 0.0853 ± 0.074 | promoter activity interaction Z-score [3, 23]: -0.142 ± 0.14 | promoter activity interaction Z-score [4, 8]: 0.379 ± 0.018 | promoter activity interaction Z-score [4, 9]: -0.309 ± 0.22 | promoter activity interaction Z-score [4, 10]: -0.171 ± 0.37 | promoter activity interaction Z-score [4, 11]: -0.679 ± 0.25 | promoter activity interaction Z-score [4, 12]: 0.362 ± 0.017 | promoter activity interaction Z-score [4, 13]: 0.00142 ± 0.52 | promoter activity interaction Z-score [4, 14]: -0.0408 ± 0.55 | promoter activity interaction Z-score [4, 15]: -0.0291 ± 0.36 | promoter activity interaction Z-score [4, 16]: -0.597 ± 0.18 | promoter activity interaction Z-score [4, 17]: 0.175 ± 0.27 | promoter activity interaction Z-score [4, 18]: -1.07 ± 0.55 | promoter activity interaction Z-score [4, 19]: -0.961 ± 0.21 | promoter activity interaction Z-score [4, 20]: -0.0147 ± 0.25 | promoter activity interaction Z-score [4, 21]: -0.377 ± 0.44 | promoter activity interaction Z-score [4, 22]: -0.876 ± 1.6 | promoter activity interaction Z-score [4, 23]: -0.239 ± 0.22 | promoter activity interaction Z-score [5, 8]: -0.189 ± 0.26 | promoter activity interaction Z-score [5, 9]: -0.738 ± 0.13 | promoter activity interaction Z-score [5, 10]: -0.362 ± 0.49 | promoter activity interaction Z-score [5, 11]: -0.567 ± 0.17 | promoter activity interaction Z-score [5, 12]: 0.83 ± 0.5 | promoter activity interaction Z-score [5, 13]: -0.178 ± 0.0036 | promoter activity interaction Z-score [5, 14]: -0.489 ± 0.6 | promoter activity interaction Z-score [5, 15]: -0.00139 ± 0.12 | promoter activity interaction Z-score [5, 16]: -0.414 ± 0.15 | promoter activity interaction Z-score [5, 17]: -0.097 ± 0.33 | promoter activity interaction Z-score [5, 18]: -0.505 ± 1.8 | promoter activity interaction Z-score [5, 19]: -0.645 ± 0.021 | promoter activity interaction Z-score [5, 20]: -0.53 ± 0.61 | promoter activity interaction Z-score [5, 21]: -0.598 ± 0.62 | promoter activity interaction Z-score [5, 22]: -1.48 ± 0.78 | promoter activity interaction Z-score [5, 23]: -1.95 ± 0.2 | promoter activity interaction Z-score [6, 8]: 0.381 ± 0.43 | promoter activity interaction Z-score [6, 9]: 0.0748 ± 0.12 | promoter activity interaction Z-score [6, 10]: 0.425 ± 0.29 | promoter activity interaction Z-score [6, 11]: -0.181 ± 0.096 | promoter activity interaction Z-score [6, 12]: 0.23 ± 0.19 | promoter activity interaction Z-score [6, 13]: 0.131 ± 0.16 | promoter activity interaction Z-score [6, 14]: 0.208 ± 0.28 | promoter activity interaction Z-score [6, 15]: 0.264 ± 0.64 | promoter activity interaction Z-score [6, 16]: 0.0152 ± 0.17 | promoter activity interaction Z-score [6, 17]: -0.0453 ± 0.22 | promoter activity interaction Z-score [6, 18]: 0.121 ± 0.0073 | promoter activity interaction Z-score [6, 19]: -0.333 ± 0.19 | promoter activity interaction Z-score [6, 20]: -0.143 ± 0.091 | promoter activity interaction Z-score [6, 21]: -0.248 ± 0.045 | promoter activity interaction Z-score [6, 22]: 0.0524 ± 0.1 | promoter activity interaction Z-score [6, 23]: 0.0254 ± 0.36 | promoter activity interaction Z-score [7, 8]: -0.595 ± 0.65 | promoter activity interaction Z-score [7, 9]: -0.333 ± 0.39 | promoter activity interaction Z-score [7, 10]: 0.343 ± 0.15 | promoter activity interaction Z-score [7, 11]: -0.571 ± 0.34 | promoter activity interaction Z-score [7, 12]: -0.0385 ± 0.61 | promoter activity interaction Z-score [7, 13]: -0.394 ± 0.82 | promoter activity interaction Z-score [7, 14]: -0.578 ± 0.57 | promoter activity interaction Z-score [7, 15]: 1.04 ± 1.6 | promoter activity interaction Z-score [7, 16]: -0.749 ± 0.67 | promoter activity interaction Z-score [7, 17]: 0.176 ± 0.046 | promoter activity interaction Z-score [7, 18]: -0.0706 ± 0.3 | promoter activity interaction Z-score [7, 19]: 0.0714 ± 0.89 | promoter activity interaction Z-score [7, 20]: -0.414 ± 0.029 | promoter activity interaction Z-score [7, 21]: -0.30805 ± 0.0003 | promoter activity interaction Z-score [7, 22]: -0.0487 ± 0.27 | promoter activity interaction Z-score [7, 23]: -0.39 ± 1.4

Source: the supplement of paper PMC12282887
